Compounds with a hit are over-represented: about 2.4% of the library has one in this group of screens.
AmpC inh det – Promiscuous and Specific Inhibitors of AmpC Beta-Lactamase (assay with detergent) | P00811 | purified AmpC, nitrocefin hydrolysis with detergent | Potency, µM (top dose mostly 28.7 µM), for the others: at the top dose activity change, negative = inhibition | 71,000 compounds, 0.09% hits; active means well fitted curve in the direction sought with a large enough effect; inconclusive means small, poorly fitted or top-dose-only effect; further: on the % scale 0 is the no-effect control and ±100 the full control effect
Target sequence (P00811 whole entry, looked up): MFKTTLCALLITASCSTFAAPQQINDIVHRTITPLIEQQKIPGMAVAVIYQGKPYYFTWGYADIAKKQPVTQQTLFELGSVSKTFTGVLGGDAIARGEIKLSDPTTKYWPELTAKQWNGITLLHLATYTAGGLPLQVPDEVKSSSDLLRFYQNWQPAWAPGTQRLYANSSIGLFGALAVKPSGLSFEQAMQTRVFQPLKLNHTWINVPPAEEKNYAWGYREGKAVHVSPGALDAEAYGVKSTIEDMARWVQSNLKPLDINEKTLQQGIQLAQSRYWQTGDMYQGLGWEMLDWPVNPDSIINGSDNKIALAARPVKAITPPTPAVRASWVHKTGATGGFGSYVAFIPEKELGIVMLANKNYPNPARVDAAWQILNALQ
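E. coli AmpC (5.3 nM) in 20 mM phosphate pH 7.0 with 0.01% Triton X-100, preincubated 15 min RT with compound; nitrocefin (2 uL of 800 uM stock) hydrolysis followed by 480 nm absorbance every 20 s over 4 min.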
Anthrax LT inh – qHTS Assay for Anthrax Lethal Toxin Internalization; Potency, µM (series often up to 40 µM), for inactives: top-dose activity change, negative = inhibition, actives largely listed as inhibitors; Cells, anthrax lethal toxin internalization, FRET ratio (460/530); AID 912, 2007; 70,000 compounds, 0.67% hits; further: on the % scale 0 is the no-effect control and ±100 the full control effect; nearly all actives have a fitted effect of over 50% in size
Prx2 Sm inh – Schistosoma Mansoni Peroxiredoxins (Prx2); Potency, µM; S. mansoni Prx2 activity coupled to TGR/GSH (TGR is thioredoxin glutathione reductase), NADPH fluorescence loss, qHTS; 65,000 compounds, 0.07% hits; Schistosoma mansoni peroxiredoxin 2 (Prx2)
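qHTS, coupled TGR/Prx2 format; 15 min compound preincubation at RT; reaction started with H2O2 (2.5 mM aliquot); kinetic NADPH fluorescence decrease, ex 365/em 450 nm.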
AmpC inh no det – Promiscuous and Specific Inhibitors of AmpC Beta-Lactamase (assay without detergent); Potency, µM (series often up to 28.7 µM), without a hit: at the top dose activity change, negative = inhibition; P00811; 71,000 compounds, 1.8% hits; AmpC nitrocefin hydrolysis, absorbance 480 nm, no detergent; further: % of control where 0% means no effect
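Enzyme, pH 7.0 phosphate. Compound titrations were pre-incubated with AmpC for 15 min at room temperature before nitrocefin (stock 800 uM) addition; product formation was recorded at 480 nm every 20 s for 4 min.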
* marks the source's active call; other numbers are inactive results; ? = inconclusive; · = not tested or not shown; [ ] = remark or other dose. Unless noted, the call rests on the fitted dose curve. Potency means the concentration at half of the fitted maximal effect.

SMILES | AmpC inh det | Anthrax LT inh | Prx2 Sm inh | AmpC inh no det
C[C@@H]1[C@@H](C)N1C[C@H](O)Cn1ccnc1[N+](=O)[O-] (stereo partly drawn) | -2%[5.75 µM] | 4%[8 µM] | >57 | 11%[5.75 µM]
C=CC(=O)OCC(CO)(COC(=O)C=C)COC(=O)C=C | 0% | ? | · | 61%
CC(=O)OCC1OC(C#CC2=CCCCC2)C=CC1OC(C)=O (stereo not drawn) | · | -6%[8 µM] | · | ·
CCOc1ccc(C2CC(c3ccc(F)cc3)Nc3nc(N)nn32)cc1 (stereo not drawn) | 13% | 6% | >57 | 36%
CNc1nc(Nc2ccc(C(C)=O)cc2)nc(OC(C(F)(F)F)C(F)(F)F)n1 | 2% | 10µM* | >57 | 38%
Cc1ncc([N+](=O)[O-])n1CCN=[N+]=[N-] | -5%[5.75 µM] | 3%[8 µM] | >57 | 4%[5.75 µM]
CCC(=O)/C=C/C1C(C)=CCCC1(C)C (stereo not drawn) | 6% | 11% | · | -6%
O=C(NCCN1C(=O)C2C3C=CC(C3)C2C1=O)N1CCCCC1 (stereo not drawn) | 13% | -7% | >57 | 4µM*[single pt active]
O=C(CSc1nnc(Cc2cc(=O)[nH]c(=O)[nH]2)n1-c1ccccc1)N1CCCCC1 | 11% | -2% | >57 | 3.2µM*[single pt active]
NC(=O)CN1C[C@@H](O)CC1=O | -4% | 2% | >57 | 18%
COc1ccc(N(CC(=O)N2CCc3ccccc3C2)S(=O)(=O)c2c(C)[nH]c(=O)[nH]c2=O)cc1 | 11% | 14% | >57 | 4µM*[single pt active]
Cc1cc(NC(=O)C2COc3ccccc3O2)no1 (stereo not drawn) | 11% | 8% | >57 | 4µM*[single pt active]
CCOC(=O)N1CCN(c2c(N3CCOCC3)c(=O)c2=O)CC1 | 6% | -8% | >57 | 4µM*[single pt active]
CC1(C)Cc2c(c(N3CCOCC3)nc3sc(C(=O)N4CCCCC4)c(N)c23)CO1 | 25% | -10% | >57 | 4µM*[single pt active]
COc1ccc(NC(=O)c2cc(CC(C)C)on2)cc1OC | 12% | -5% | >57 | 4µM*[single pt active]
O=C(Cn1c(=O)oc2cc(S(=O)(=O)N3CCCC3)ccc21)Nc1ccc(C(F)(F)F)cc1 | 19% | -17% | >57 | 10µM*[single pt active]
CC(C)C[C@H](NC(=O)[C@@H](O)[C@@H](N)Cc1ccccc1)C(=O)O | -2% | ? | >57 | -3%
O=C(N/N=C\c1ccccc1O)c1ccccc1O | -1% | ? | >57 | 16µM*
Nc1cccc(-c2nc3ccc(N)cc3s2)c1 | -3% | ? | >57 | 4%
Cc1cc(C(=O)N[C@H](c2ccccc2)[C@@]2(C)C[C@@H]2[C@@H](C)C(=O)Nc2ccc3ccccc3c2)n(C)n1 | -3% | 10µM* | >57 | 69%
Cc1ccc(NC(=O)NCCN2C(=O)C3C4C=CC(C4)C3C2=O)cc1 (stereo not drawn) | 10% | 3% | >57 | 4µM*[single pt active]
CCCN1C(=O)c2ccc(C(=O)NCc3ccco3)cc2C1=O | -1% | -6% | >57 | 6%
COc1cccc(C2=NOC(C(=O)N3CCc4ccccc4C3)C2)c1 (stereo not drawn) | 13% | ? | >57 | 23%
Brc1ccc(-c2noc(CCc3ccccc3)n2)o1 | 10% | ? | >57 | 4µM*[single pt active]
COc1ccc(-c2cc(-c3ccccc3O)[nH]n2)cc1OC | 8% | 13µM* | · | 46%
SMILES | AmpC inh det | Anthrax LT inh | Prx2 Sm inh | AmpC inh no det
CCCC[C@@H]1C[C@H]1C(NC(=O)c1ccccc1)c1ccccc1 (stereo partly drawn) | -2% | 2% | >57 | -20%
C=C(Cl)CCl | -2% | 3% | · | -3%
O=C(Nc1cccnc1)C(Cc1ccccc1)n1cccc1 (stereo not drawn) | 8% | -1% | >57 | 27%
COc1ccc2c(c1)c(CCN1CCOCC1)c(C)n2C(=O)c1cccc(Cl)c1Cl | · | 13µM* | · | ·
COc1cccc(Cn2c(C3CC3)nc3ccc(NC(=O)c4ccco4)cc3c2=O)c1 | -5% | 13µM* | >57 | 45%
Nc1nc(SCC(=O)O)[nH]c(=O)c1N | -4%[5.75 µM] | -3%[8 µM] | >57 | -8%[5.75 µM]
COC(=O)c1cc(-c2ccc(OC)c(OC)c2)n[nH]1 | -3% | -13% | >57 | 3%
Cc1cccc(C)c1OC[C@@H](N)C(C)C | -1% | 0% | >57 | -5%
O=C(CSc1nnc(Cc2cc(=O)[nH]c(=O)[nH]2)n1-c1ccc(F)cc1)N1CCCCC1 | 9% | -5% | >57 | 4µM*[single pt active]
O=C(O)COc1ccc(C(=O)Cc2ccc3c(c2)OCCCO3)c(O)c1 | -1% | -7% | >57 | -11%
CCn1ccnc1C(O)c1cccc(OC)c1OC (stereo not drawn) | 12% | -9% | >57 | 4µM*[single pt active]
O=C(Nc1cccc(Cl)c1)c1ccc2c(=O)n3c(nc2c1)CCCCC3 | -4% | 13µM* | >57 | 16%
O=C1c2ccccc2C(O)(O)[C@@]1(O)[C@]1(O)C(=O)c2ccccc2C1(O)O | -2%[5.75 µM] | ? | ? | -1%[5.75 µM]
CN[C@H]1CC[C@@H](c2ccc(Cl)c(Cl)c2)c2ccccc21 | · | 10µM* | · | ·
O=c1c2ccccc2sn1-c1ccc(S(=O)(=O)N2CCCC2)cc1 | -5% | 0.13µM* | >57 | -6%
Cc1cc(N2CCOCC2)nc2ccc(NC(=O)C3CCC(C)CC3)cc12 (stereo not drawn) | -2% | -2% | >57 | 100%
COc1ccc(C2CC(=O)c3cnc(NC(=O)c4ccccc4)nc3C2)cc1OC (stereo not drawn) | 9% | -25% | >57 | 4µM*[single pt active]
CCCC(=O)n1nc(-c2ccco2)nc1SCc1ccccc1 | -7% | -3% | >57 | 10µM*
Cc1ccc2c(c1)NC(=O)C(CC(=O)NCCN(C)C)O2 (stereo not drawn) | 12% | -1% | >57 | 3.2µM*[single pt active]
O=C1CCc2cc(S(=O)(=O)N3CCN(C(=O)c4ccco4)CC3)ccc2N1 | 0% | 12% | >57 | -8%
O=C(CSCc1ccc(Cl)cc1)c1ccco1 | 17% | -20% | >57 | 10µM*[single pt active]
C[C@H](N)C1CCC(C(=O)Nc2ccncc2)CC1 (stereo partly drawn) | -1% | 6% | >57 | -10%
CC(=O)OC(C)(C)N=Nc1ccc(Br)cc1 | 8%[5.75 µM] | 1%[8 µM] | >57 | 7%[5.75 µM]
COc1ccc(-c2cc(C(=O)NCc3cccs3)no2)cc1OC | 7% | -8% | · | 2%

Bioassay records from PubChem BioAssay.
